Activity calls are given as the source filed them.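 How the source made its calls: active means compound raises insulin release from rat beta cells at 5 mM glucose, no numeric limit stated; inactive means the rest.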 Peptide text beside a SMILES is read from it.

This experiment in a line: stimulators of insulin release from INS-1E, primary screen, cell-based, 5 mM glucose, NPC library (AID 1117329). Further: reference of the scale not given here. Conditions: rat INS-1E insulin secretion, at 10 µM, stronger effect = higher value.
As to `CCCC(C(=O)OCCN(CC)CC)(c1ccccc1)c1ccccc1`, the insulin secretion stimulation was 5.7% (inactive).

Take `O=C(Nc1ccc([N+](=O)[O-])cc1Cl)c1cc(Cl)ccc1O`: the insulin secretion stimulation was -1.7% (inactive).

In the case of `C=CC(N)CCC(=O)O` (stereo not drawn), the insulin secretion stimulation was 1.4% (inactive).

On to `CC1(C)O[C@@H]2C[C@H]3[C@@H]4CCC5=CC(=O)CC[C@]5(C)[C@@]4(F)[C@@H](O)C[C@]3(C)[C@]2(C(=O)CCl)O1`, for which the insulin secretion stimulation is -0.7% (inactive).

Turning to `CNC1(C)C2CCC(C2)C1(C)C` (stereo not drawn), the insulin secretion stimulation was 3.5% (inactive).

Take `NCCS`: the insulin secretion stimulation is 2.9% (inactive).

In the case of `OC[C@H]1O[C@@H](O[C@@H]2[C@@H](CO)O[C@](O)(CO)[C@H]2O)[C@H](O)[C@@H](O)[C@H]1O`, the insulin secretion stimulation is 0.5% (inactive).

Take `Nc1c2c(nc3ccccc13)CCCC2O` (stereo not drawn): the insulin secretion stimulation is 11.8% (inactive).

Consider `CSc1ccc2c(c1)C(N1CCN(C)CC1)Cc1ccccc1S2` (stereo not drawn), for which the insulin secretion stimulation is 30.7% (active).

On to `Cc1ccc(C(=O)Nc2ccc(S(=O)(=O)O)c3cc(S(=O)(=O)O)cc(S(=O)(=O)O)c23)cc1NC(=O)c1cccc(NC(=O)Nc2cccc(C(=O)Nc3cc(C(=O)Nc4ccc(S(=O)(=O)O)c5cc(S(=O)(=O)O)cc(S(=O)(=O)O)c45)ccc3C)c2)c1`, for which the insulin secretion stimulation was 1.6% (inactive).

Turning to `C[N+]1(CCCCC[N+]2(C)CCCC2)CCCC1`, the insulin secretion stimulation was 2.5% (inactive).

In the case of `CCCCCN(CCCCC)C(=O)C(CCC(=O)O)NC(=O)c1ccc(Cl)c(Cl)c1` (stereo not drawn), the insulin secretion stimulation is 2.8% (inactive).

Turning to `NC(=O)NO`, the insulin secretion stimulation is 0% (inactive).

Take `CCOC(=O)C(C)(C)Oc1ccc(Cl)cc1`: the insulin secretion stimulation is -0.8% (inactive).

On to `CC(=O)OC(C)C[N+](C)(C)C` (stereo not drawn), for which the insulin secretion stimulation was -0.3% (inactive).

Regarding `NNc1nncc2ccccc12`, the insulin secretion stimulation is -1.2% (inactive).

Turning to `CCOC(=O)NNc1nncc2ccccc12`, the insulin secretion stimulation is 3.7% (inactive).

For the compound `COC(=O)[C@H](Cc1ccccc1)NC(=O)[C@@H](N)CC(=O)O` (H-Asp-Phe-OMe), the insulin secretion stimulation was 2.8% (inactive).

`COc1ccnc(CS(=O)c2nc3ccc(OC(F)F)cc3[nH]2)c1OC` (stereo not drawn): the insulin secretion stimulation is 1.2% (inactive).

As for `COC(=O)[C@@H]1[C@H]2C[C@H]3c4[nH]c5ccccc5c4CCN3C[C@@H]2CC[C@@H]1O`, the insulin secretion stimulation was 1.1% (inactive).

On to `CC(=O)Oc1ccccc1C(=O)O`, for which the insulin secretion stimulation is 0.1% (inactive).

Regarding `Cn1cnc2c1c(=O)[nH]c(=O)n2C`, the insulin secretion stimulation is 2.3% (inactive).

Consider `O=C(COc1ccc(Cl)cc1)N1CCN(Cc2ccc3c(c2)OCO3)CC1`, for which the insulin secretion stimulation is 2.3% (inactive).

Regarding `C[n+]1cc2c3c(ccc2c2ccc4cc5c(cc4c21)OCO5)OCO3`, the insulin secretion stimulation is -3.7% (inactive).

As for `CN(C)[C@@H]1C(=O)C(C(N)=O)=C(O)[C@@]2(O)C(=O)C3=C(O)c4c(O)ccc(Cl)c4[C@@H](O)[C@H]3C[C@@H]12`, the insulin secretion stimulation was 0.9% (inactive).

`Cc1cc(N)c2ccccc2[n+]1CCCCCCCCCC[n+]1c(C)cc(N)c2ccccc21`: the insulin secretion stimulation is -0.4% (inactive).

In the case of `C=Cc1c(C)c2cc3[nH]c(cc4nc(cc5nc(cc1[nH]2)C(C)=C5CCC(=O)O)C(CCC(=O)O)=C4C)c(C)c3C=C`, the insulin secretion stimulation was -1.6% (inactive).

As for `CCN(CC)C(C)CN1c2ccccc2Sc2ccccc21` (stereo not drawn), the insulin secretion stimulation is 7.3% (active).

On to `NCCCCCC(=O)O`, for which the insulin secretion stimulation is -1.3% (inactive).

For `CCN(CC)CCNC(=O)c1ccc(NC(C)=O)cc1`, the insulin secretion stimulation was 0.3% (inactive).

On to `CCOC(=O)c1ccc(N)cc1`, for which the insulin secretion stimulation was -1% (inactive).

For `CNC[C@H](O)c1cccc(O)c1`, the insulin secretion stimulation is 0% (inactive).

In the case of `O=c1c(O)c(-c2ccc(O)c(O)c2)oc2cc(O)cc(O)c12`, the insulin secretion stimulation was -2.9% (inactive).

For `O=C(OCC(O)CO)c1ccccc1Nc1ccnc2cc(Cl)ccc12` (stereo not drawn), the insulin secretion stimulation was 6.1% (inactive).

Consider `CC(=O)O[C@]1(C(C)=O)CC[C@H]2[C@@H]3C=C(Cl)C4=CC(=O)[C@@H]5C[C@@H]5[C@]4(C)[C@H]3CC[C@@]21C`, for which the insulin secretion stimulation is -1.4% (inactive).

On to `C[C@H]1O[C@@H](n2cc(F)c(=O)[nH]c2=O)[C@H](O)[C@@H]1O`, for which the insulin secretion stimulation is -1.2% (inactive).

On to `CC1(C)NC(=O)N(c2ccc([N+](=O)[O-])c(C(F)(F)F)c2)C1=O`, for which the insulin secretion stimulation was 0.7% (inactive).

Consider `C[N+](C)(C)CCCCCC[N+](C)(C)C`, for which the insulin secretion stimulation is 0.75% (inactive).

Source of the values: PubChem BioAssay.
